Assays:
Test in all cases: log2 ratio of Biotin-Ahx-Ub-VS probe labelling (fragment/DMSO); higher = less target engagement (more negative = stronger competition), active = hit call of the paper (q ≤ 0.05, log2 ratio ≤ -1)
Conditions in all cases: compound concentration: 200 uM; treatment time: 3 h
[1] = target: T1, USP42 (UniProt Q9H9J4)
T1 sequence (whole entry): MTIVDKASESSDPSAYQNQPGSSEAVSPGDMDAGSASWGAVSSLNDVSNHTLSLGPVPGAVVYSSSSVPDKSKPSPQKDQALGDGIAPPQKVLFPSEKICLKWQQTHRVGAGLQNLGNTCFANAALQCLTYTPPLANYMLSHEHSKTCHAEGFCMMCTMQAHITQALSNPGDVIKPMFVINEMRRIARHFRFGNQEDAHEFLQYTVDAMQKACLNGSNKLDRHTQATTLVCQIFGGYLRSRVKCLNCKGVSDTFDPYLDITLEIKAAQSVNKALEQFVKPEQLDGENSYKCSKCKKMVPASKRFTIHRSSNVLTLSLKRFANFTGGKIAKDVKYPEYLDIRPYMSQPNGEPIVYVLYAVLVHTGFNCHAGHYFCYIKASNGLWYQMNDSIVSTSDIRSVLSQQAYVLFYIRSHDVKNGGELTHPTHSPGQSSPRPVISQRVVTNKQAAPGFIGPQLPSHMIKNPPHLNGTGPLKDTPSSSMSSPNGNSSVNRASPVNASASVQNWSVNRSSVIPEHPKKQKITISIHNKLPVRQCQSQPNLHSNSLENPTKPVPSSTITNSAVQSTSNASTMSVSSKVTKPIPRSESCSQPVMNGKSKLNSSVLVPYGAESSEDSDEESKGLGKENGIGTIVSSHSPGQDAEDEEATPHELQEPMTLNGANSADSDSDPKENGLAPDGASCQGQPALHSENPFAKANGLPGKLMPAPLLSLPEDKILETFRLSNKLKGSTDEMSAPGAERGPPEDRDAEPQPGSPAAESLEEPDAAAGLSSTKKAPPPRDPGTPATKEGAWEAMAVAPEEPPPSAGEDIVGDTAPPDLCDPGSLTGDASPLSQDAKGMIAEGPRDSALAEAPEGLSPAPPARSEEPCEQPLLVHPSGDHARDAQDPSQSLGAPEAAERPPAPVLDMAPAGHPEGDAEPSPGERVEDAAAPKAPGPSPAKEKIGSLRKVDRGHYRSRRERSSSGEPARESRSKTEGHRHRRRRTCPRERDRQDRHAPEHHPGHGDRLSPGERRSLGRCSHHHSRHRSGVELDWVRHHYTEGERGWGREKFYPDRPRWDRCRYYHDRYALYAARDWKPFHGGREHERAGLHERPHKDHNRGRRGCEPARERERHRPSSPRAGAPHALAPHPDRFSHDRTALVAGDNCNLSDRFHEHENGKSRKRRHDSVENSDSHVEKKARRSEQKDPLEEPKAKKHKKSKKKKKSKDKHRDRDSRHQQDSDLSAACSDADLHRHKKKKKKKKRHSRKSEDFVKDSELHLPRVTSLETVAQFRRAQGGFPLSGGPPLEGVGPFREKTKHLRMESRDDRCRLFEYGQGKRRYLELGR
In short: (§1)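 The table lists average log2 ratios of fragment over vehicle, from an unpaired t-test on global-median-normalised Spectronaut label-free quantities. Proteins with ≥2 unique peptides were used. Samples were HEK293T lysate (495 µg) treated in triplicate with fragment at 200 µM or vehicle for 3 h, then with Biotin-Ahx-Ub-VS (0.5 µM final) for 1 h, with labelled DUBs NeutrAvidin-enriched and run by diaPASEF LC-MS/MS.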

[2] = target: USP46 (UniProt P62068)
In short: as §1

[3] = target: T2, USP47 (UniProt Q96K76)
T2 sequence (whole entry): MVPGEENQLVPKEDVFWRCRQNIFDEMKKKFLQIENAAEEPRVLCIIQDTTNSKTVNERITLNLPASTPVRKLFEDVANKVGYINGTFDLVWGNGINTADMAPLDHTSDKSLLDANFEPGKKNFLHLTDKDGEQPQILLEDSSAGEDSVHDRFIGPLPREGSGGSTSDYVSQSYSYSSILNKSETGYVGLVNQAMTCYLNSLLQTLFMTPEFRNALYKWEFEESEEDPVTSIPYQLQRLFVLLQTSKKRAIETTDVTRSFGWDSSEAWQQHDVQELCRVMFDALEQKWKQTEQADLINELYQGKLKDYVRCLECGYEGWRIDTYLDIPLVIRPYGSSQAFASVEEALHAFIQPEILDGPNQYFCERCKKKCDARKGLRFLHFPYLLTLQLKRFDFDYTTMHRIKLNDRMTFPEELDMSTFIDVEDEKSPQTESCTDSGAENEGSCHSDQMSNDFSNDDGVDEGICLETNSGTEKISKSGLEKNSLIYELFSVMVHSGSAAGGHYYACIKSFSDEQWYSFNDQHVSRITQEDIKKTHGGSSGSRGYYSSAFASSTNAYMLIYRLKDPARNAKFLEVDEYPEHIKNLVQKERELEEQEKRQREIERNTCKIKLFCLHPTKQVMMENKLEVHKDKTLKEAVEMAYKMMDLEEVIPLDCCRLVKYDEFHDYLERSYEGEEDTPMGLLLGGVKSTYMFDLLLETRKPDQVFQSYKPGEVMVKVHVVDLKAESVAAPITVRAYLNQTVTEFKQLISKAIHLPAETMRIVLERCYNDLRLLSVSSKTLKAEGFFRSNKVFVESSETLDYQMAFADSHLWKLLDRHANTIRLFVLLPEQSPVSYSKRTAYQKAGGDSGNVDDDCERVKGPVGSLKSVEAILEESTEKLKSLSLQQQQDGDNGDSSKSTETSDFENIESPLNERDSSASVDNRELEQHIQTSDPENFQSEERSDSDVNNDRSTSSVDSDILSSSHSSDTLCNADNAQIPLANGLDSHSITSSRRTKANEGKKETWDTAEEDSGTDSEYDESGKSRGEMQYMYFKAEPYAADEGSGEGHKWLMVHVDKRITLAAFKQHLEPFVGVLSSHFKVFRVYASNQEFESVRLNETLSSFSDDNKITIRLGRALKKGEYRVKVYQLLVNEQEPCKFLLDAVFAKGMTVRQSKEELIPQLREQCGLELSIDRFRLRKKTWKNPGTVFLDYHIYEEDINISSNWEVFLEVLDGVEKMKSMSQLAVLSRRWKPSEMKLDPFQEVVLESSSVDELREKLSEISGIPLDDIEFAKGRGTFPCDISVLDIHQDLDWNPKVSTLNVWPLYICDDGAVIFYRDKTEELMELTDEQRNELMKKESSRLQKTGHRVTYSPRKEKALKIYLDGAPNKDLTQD
In short: as §1

[4] = target: T3, USP48 (UniProt Q86UV5)
T3 sequence (whole entry): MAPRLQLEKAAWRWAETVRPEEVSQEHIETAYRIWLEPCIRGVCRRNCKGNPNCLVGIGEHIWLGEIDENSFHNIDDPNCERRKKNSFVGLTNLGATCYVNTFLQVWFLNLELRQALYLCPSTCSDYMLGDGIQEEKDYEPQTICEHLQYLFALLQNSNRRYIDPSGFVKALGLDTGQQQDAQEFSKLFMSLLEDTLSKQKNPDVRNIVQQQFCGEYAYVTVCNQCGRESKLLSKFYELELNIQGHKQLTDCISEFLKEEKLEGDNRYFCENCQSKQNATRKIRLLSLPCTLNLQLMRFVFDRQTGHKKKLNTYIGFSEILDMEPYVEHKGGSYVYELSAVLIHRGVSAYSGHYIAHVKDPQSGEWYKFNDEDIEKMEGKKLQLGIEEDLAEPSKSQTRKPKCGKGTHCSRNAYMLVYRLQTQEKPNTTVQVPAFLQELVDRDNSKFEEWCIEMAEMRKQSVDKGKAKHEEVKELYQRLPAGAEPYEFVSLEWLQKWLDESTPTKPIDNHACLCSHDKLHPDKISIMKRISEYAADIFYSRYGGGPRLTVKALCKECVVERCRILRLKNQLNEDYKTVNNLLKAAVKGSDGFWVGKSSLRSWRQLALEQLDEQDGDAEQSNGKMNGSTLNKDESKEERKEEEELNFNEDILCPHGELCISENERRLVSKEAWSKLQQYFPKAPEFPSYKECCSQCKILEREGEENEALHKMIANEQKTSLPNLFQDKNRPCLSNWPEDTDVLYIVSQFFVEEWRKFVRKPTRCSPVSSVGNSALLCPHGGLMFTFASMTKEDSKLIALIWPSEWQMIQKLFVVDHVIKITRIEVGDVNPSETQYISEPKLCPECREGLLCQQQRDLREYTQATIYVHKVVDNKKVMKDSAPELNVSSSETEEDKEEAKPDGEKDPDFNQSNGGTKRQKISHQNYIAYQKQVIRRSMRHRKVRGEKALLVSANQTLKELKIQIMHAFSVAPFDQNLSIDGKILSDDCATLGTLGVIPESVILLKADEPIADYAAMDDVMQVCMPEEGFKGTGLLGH
In short: as §1

[5] = target: T4, USP5 (UniProt P45974)
T4 sequence (whole entry): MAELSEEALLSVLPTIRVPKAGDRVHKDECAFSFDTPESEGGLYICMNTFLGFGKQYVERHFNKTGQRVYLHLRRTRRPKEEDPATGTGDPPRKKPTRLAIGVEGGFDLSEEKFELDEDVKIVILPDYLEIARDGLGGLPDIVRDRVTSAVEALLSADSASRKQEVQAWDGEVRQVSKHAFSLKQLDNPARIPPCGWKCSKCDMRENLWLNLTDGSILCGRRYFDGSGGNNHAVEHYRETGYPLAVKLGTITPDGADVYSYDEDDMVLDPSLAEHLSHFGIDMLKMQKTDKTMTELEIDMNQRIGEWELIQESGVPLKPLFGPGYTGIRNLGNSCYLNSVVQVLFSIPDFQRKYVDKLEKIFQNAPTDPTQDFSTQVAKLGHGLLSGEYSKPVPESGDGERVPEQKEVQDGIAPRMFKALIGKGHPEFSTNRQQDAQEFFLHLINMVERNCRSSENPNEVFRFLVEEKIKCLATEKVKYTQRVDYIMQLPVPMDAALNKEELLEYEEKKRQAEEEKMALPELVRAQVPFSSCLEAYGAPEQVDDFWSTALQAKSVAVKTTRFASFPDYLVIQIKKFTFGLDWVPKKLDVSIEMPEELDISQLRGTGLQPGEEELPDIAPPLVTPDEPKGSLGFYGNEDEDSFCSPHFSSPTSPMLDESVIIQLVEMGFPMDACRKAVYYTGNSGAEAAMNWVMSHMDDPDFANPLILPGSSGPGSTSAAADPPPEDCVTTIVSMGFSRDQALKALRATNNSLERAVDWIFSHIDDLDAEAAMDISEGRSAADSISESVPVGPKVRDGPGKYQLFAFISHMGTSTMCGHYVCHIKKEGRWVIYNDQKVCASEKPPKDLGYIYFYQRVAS
In short: as §1

[6] = target: USP54 (UniProt Q70EL1)
In short: as §1

[7] = target: USP7 (UniProt Q93009)
In short: as §1

[8] = target: T5, USP8 (UniProt P40818)
T5 sequence (whole entry): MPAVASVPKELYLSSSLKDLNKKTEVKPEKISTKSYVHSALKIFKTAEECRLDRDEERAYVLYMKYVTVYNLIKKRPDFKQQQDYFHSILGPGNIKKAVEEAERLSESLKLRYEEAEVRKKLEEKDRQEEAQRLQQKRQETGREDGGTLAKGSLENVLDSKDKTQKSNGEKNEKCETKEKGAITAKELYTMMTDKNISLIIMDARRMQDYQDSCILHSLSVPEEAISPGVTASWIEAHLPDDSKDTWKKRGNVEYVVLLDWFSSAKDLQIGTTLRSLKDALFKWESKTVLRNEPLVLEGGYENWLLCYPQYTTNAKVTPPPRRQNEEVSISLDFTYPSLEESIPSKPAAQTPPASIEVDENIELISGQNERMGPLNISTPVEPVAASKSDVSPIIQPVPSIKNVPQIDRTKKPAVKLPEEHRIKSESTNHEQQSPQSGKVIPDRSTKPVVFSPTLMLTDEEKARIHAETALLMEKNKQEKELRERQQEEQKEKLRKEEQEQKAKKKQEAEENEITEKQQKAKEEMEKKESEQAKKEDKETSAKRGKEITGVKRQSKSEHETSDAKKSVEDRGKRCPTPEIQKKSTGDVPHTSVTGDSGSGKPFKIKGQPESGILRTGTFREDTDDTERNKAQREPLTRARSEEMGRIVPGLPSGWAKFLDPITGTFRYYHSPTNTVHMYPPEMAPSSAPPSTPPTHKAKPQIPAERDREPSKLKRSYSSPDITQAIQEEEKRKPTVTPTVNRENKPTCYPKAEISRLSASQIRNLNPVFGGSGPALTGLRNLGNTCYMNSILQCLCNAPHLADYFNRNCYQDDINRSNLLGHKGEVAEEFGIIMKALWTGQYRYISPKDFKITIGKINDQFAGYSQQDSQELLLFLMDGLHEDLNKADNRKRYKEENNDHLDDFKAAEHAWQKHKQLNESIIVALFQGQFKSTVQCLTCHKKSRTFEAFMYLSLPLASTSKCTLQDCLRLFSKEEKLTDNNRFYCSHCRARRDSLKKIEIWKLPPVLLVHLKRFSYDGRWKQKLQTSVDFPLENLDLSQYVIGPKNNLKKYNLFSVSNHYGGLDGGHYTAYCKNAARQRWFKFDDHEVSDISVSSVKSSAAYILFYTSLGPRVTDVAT
In short: as §1

[9] = target: USP9X (UniProt Q93008)
In short: as §1

[10] = target: UniProt O00487
In short: as §1

Measured: log2 ratio of Biotin-Ahx-Ub-VS probe labelling

Sequence of USP7 (Q93009 whole entry, looked up): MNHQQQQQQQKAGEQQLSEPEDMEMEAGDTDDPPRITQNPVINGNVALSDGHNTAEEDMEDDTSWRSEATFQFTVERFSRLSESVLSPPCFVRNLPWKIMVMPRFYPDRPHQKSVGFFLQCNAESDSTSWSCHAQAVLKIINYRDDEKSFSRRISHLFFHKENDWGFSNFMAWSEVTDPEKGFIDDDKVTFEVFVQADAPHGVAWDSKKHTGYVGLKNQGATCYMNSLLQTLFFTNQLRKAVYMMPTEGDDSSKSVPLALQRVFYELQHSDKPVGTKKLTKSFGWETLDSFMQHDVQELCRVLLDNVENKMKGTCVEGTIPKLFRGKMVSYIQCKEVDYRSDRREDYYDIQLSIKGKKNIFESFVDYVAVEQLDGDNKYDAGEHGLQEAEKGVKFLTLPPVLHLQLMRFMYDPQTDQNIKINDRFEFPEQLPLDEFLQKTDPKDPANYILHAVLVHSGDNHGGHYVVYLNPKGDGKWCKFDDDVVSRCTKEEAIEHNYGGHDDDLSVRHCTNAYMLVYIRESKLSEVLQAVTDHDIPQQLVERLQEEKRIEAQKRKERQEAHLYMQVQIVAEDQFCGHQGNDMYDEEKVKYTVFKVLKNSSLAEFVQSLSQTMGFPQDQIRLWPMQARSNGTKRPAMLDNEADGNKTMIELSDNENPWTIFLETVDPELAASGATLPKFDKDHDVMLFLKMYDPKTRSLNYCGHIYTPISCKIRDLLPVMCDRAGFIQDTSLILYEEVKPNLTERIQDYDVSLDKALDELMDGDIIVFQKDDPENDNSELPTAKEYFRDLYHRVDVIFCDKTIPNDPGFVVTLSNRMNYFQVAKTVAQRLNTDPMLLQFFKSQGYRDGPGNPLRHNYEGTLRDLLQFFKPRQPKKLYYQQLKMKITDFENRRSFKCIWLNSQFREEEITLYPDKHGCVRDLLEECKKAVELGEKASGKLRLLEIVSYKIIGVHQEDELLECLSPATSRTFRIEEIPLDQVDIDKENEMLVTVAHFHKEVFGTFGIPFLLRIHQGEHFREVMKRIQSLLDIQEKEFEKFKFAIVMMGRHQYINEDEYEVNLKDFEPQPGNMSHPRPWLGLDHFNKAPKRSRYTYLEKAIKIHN
Sequence of USP46 (P62068 whole entry): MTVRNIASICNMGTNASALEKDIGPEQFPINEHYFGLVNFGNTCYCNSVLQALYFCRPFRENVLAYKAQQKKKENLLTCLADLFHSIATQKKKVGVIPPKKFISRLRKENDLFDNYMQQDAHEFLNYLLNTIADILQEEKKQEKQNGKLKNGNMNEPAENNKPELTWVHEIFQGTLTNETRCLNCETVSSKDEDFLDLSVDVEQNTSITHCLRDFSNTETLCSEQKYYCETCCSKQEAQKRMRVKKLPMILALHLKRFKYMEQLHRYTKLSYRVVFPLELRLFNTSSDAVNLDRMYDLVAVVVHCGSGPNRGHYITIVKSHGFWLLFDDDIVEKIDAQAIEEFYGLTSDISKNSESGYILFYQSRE
Sequence of USP54 (Q70EL1 whole entry): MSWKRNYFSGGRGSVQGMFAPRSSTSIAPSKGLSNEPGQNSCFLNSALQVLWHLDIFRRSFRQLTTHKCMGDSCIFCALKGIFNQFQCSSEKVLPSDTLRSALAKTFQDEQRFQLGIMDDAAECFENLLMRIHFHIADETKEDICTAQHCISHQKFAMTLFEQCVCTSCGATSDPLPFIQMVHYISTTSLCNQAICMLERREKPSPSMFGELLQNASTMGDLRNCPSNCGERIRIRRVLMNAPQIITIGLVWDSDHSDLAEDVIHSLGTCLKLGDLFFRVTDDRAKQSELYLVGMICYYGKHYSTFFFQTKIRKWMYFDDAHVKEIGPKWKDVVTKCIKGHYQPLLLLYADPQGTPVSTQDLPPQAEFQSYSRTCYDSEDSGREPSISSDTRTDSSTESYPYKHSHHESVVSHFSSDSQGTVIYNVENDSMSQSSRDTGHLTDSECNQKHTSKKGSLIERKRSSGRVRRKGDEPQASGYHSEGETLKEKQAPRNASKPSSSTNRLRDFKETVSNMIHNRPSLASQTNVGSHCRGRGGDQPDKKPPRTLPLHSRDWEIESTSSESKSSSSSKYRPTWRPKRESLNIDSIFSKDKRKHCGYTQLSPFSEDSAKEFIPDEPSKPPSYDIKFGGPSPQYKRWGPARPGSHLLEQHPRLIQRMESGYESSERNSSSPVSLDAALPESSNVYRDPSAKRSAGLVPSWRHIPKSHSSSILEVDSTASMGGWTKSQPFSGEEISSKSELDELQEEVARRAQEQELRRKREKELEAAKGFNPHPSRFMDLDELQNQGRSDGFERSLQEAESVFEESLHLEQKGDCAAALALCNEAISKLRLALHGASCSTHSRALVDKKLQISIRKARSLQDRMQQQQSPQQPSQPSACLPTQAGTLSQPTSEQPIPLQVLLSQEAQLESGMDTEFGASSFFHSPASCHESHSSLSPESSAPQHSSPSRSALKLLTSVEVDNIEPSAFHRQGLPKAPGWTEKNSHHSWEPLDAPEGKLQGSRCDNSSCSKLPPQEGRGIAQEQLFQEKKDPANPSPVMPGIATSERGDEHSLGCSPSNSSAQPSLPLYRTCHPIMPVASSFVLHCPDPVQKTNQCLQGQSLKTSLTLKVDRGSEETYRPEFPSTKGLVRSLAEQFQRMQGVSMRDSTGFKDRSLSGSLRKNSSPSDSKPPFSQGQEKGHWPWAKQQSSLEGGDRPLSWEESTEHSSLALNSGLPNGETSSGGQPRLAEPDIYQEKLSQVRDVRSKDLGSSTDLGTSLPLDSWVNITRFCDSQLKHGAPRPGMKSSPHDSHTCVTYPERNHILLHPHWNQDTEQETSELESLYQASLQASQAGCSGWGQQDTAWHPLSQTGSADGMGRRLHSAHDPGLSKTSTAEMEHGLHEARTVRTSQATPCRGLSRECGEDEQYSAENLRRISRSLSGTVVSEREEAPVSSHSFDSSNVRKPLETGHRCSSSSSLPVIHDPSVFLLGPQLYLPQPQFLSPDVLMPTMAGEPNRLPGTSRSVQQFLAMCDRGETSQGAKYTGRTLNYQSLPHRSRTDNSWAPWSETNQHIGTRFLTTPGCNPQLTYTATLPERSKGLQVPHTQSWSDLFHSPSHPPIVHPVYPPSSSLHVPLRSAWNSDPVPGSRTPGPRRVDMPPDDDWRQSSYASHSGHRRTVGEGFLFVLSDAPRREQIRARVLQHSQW
Sequence of UniProt O00487 (O00487 whole entry): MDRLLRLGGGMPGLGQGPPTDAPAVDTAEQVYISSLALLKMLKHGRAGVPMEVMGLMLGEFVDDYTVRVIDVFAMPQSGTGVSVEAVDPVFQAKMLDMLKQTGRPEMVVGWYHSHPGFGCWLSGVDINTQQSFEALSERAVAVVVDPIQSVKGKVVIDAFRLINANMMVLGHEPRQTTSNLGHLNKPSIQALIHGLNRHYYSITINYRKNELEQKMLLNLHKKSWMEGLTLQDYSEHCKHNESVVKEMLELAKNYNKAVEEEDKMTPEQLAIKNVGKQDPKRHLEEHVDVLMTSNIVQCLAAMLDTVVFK

CC(NC(=O)CCl)c1cccc(Cl)c1 (stereo not given)
inactive: [1] -0.459 | [2] -0.115 | [3] -0.252 | [4] -0.283 | [5] 0.0893 | [6] 0.882 | [7] -0.385 | [8] -0.413 | [9] -0.388 | [10] -0.18

— the supplement of paper PMC11732987, “Enantioselective OTUD7B fragment discovery through chemoproteomics screening and high-throughput optimisation” (Communications Chemistry, 2025)
